S1P2 antag: antagonists of human S1P2 receptor; cell-based S1P2 antagonist assay, inhibition at 5 uM; inhibition, % at 5 µM; actives 0.21% (n = 97,000); O95136; in the data active means inhibition above about 45%;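 further: CRE beta-lactamase reporter cells expressing human S1P2 stimulated with S1P; 0% = agonist at EC80 alone and 100% = agonist plus reference antagonist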
PTPN22 act: LYP (human) phosphatase activation | AID 697 | actives 0.11% (n = 96,000) | recombinant LYP, DiFMUP fluorescence; 0 = plate median, 100 = signal doubled | Q9Y2R2 | activation, % at 2 µM;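 active means activation at 2 µM above a set limit, the mean plus 5 SD, cut at about 37% in these data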
GALR2 antag: GALR2 (human) receptor antagonism; O43603; GALR2-expressing cells, antagonist mode; inhibition, % at 4 µM; actives 0.39% (n = 140,000); AID 828; in the data active means inhibition above about 27%;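 further: cells stimulated with galanin 1-16 at roughly its EC80; 0% = agonist challenge control and 100% = basal control without agonist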
Target sequence (O43603 whole entry, looked up): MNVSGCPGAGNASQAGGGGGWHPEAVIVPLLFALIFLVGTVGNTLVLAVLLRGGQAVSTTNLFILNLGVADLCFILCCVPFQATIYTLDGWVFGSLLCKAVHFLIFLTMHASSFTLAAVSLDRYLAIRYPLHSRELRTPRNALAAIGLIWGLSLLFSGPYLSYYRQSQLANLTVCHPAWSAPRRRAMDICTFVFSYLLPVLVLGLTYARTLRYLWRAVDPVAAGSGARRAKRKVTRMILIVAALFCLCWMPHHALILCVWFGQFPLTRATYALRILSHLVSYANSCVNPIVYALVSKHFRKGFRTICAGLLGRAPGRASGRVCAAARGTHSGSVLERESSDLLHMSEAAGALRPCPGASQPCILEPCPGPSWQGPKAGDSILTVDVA
S1P2 agonist: activates the human S1P2 receptor | activation, % at 4.5 µM | actives 0.46% (n = 97,000) | S1P2-expressing cell line, agonist reporter read-out | O95136; in the data active means activation above about 16%;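 further: 0% = vehicle low control and 100% = maximal reference agonist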
PTPN22 inh 2: inhibitors of human LYP (PTPN22) phosphatase; actives 0.21% (n = 96,000); recombinant LYP catalytic domain, DiFMUP fluorescence; inhibition, % at 2 µM; Q9Y2R2;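 active means inhibition at 2 µM at or above a set limit, the screen mean plus 3 SD, cut at about 24% in these data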;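 further: 0% = DMSO with enzyme and 100% = enzyme fully blocked by orthovanadate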
GALR2 ag: GALR2 (human) receptor agonism. O43603. GALR2-expressing cells, agonist activation read-out. activation, % (test concentration not listed). actives 0.48% (n = 140,000); in the data active means activation above about 5%, passing the limit was not always enough;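 further: 0% = vehicle buffer wells and 100% = reference agonist at full effect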
PTPN22 act conf: LYP (PTPN22) phosphatase activation confirmation; shares compounds with PTPN22 act; Recombinant LYP, DIFMUP fluorescence; zero set by plate's median compound well; activation, % at 2 µM; 100 tested, under 10 active; AID 1031; call rule not given here
An asterisk follows results filed as active; / = no result shown. The list is not random: actives were taken first. Their share in the collection is about 1.4%.

SMILES | S1P2 antag | PTPN22 act | GALR2 antag | S1P2 agonist | PTPN22 inh 2 | GALR2 ag | others
Cn1c(CCNC(=O)c2ccccc2)nc2cc(NC(=O)c3ccco3)ccc21 | 16 | -13 | 5 | -8 | 11 | -2
COc1ccc(CC(=O)NNC(=O)CSc2nnc(Cc3ccc(OC)cc3)n2-c2ccccc2)cc1 | / | / | 0 | / | / | -1
Cc1ccc(-c2cc(C(=O)NCc3cccnc3)no2)cc1 | 2 | -16 | -11 | -9 | 13 | -1
Cc1ccccc1C(=O)NC(=S)NCC1CCCO1 (configuration not stated) | -7 | 39* | 0 | -4 | -35 | -3 | PTPN22 act conf=1
CCOC(=O)C1CCN(Cc2coc3c(Cl)cc(Cl)cc3c2=O)CC1 | -8 | 39* | 2 | -2 | -39 | -1 | PTPN22 act conf=-1
O=C(c1cccc(NS(=O)(=O)c2ccc(F)c(F)c2)c1)N1CCN(Cc2ccccc2)CC1 | / | / | 0 | / | / | 1
C/C(=N\NC(=O)c1nn(C)c(C)c1Br)c1ccc(NC(=O)c2ccccc2F)cc1 | / | / | 9 | / | / | -2
COc1ccc(CNC(=O)C2=C(C)C(=O)OC23CCC(C)CC3)cc1 (configuration not stated) | -9 | -1 | -4 | -1 | -2 | -3
COc1cc(OC)c(C2N(C)c3ccccc3N2C)cc1OC | 13 | 39* | 0 | 0 | -42 | -1 | PTPN22 act conf=6
CC(C)CNC(=S)NNC(=O)c1csc2ccccc12 | -12 | 37* | 6 | -3 | -43 | -2 | PTPN22 act conf=3
CC1CCC(NC(=O)C2c3ccccc3C(=O)N2Cc2cccs2)CC1 (configuration not stated) | / | / | -16 | / | / | 0
CCOC(=O)CSc1cc(=O)n(CC)c2ccccc12 | -8 | 64* | 5 | -5 | -58 | -1 | PTPN22 act conf=10
O=C(OC(C(=O)Nc1cccc(C(F)(F)F)c1)c1ccccc1)C1CCCCC1 (configuration not stated) | / | / | -1 | / | / | -2
O=C(Nc1ccc2c(c1)C(=O)N(CC1CCCO1)C2=O)c1ccc(Cl)c(Cl)c1 (configuration not stated) | 1 | 37* | -1 | -6 | -33 | -1 | PTPN22 act conf=1
COCCn1c(N)c(C(=O)NCC2CCCO2)c2nc3ccccc3nc21 (configuration not stated) | -19 | -1 | 3 | 6 | -1 | 5
CCOC(=O)c1cc(-c2ccccc2)n(CCC(=O)N2CCN(c3ccccn3)CC2)c1C | / | / | -5 | / | / | 1
COc1ccccc1C(=O)Nc1nc(-c2ccc(S(=O)(=O)N3CCOCC3)cc2)cs1 | 77* | -10 | 25 | -7 | 13 | 2
CC(=O)Nc1ccc(S(=O)(=O)N2CCSC2c2ccc(Cl)cc2)cc1 (configuration not stated) | -15 | 38* | -11 | 1 | -40 | -1 | PTPN22 act conf=5
CCOCc1nnc(NC(=O)CSCc2ccccc2)s1 | -4 | 42* | 2 | -3 | -41 | 0 | PTPN22 act conf=-1
CCC(C)(C)NC(=O)c1ccc2c(c1)S(=O)(=O)c1ccccc1C2=O | -41 | 4 | -19 | 23* | -1 | 1
CC(C)(C)n1nnnc1CN1CCN2CCCC2C1 (configuration not stated) | -2 | 1 | -11 | -3 | 2 | 0
CCc1nnc(NS(=O)(=O)c2ccc(NC(=S)NC(=O)/C=C/c3ccc(C(C)C)cc3)cc2)s1 | -4 | -31 | 17 | -3 | 33* | 0
O=c1c2c(nc3cc(-c4cccc(Cl)c4)[nH]n13)CCC2 | 5 | 43* | 1 | -5 | -37 | -3 | PTPN22 act conf=-5
CCOC(=O)COc1ccc2ccccc2c1/C=C/[N+](=O)[O-] | / | / | 26 | / | / | 2
Cn1c(=O)cc(SCC(=O)NCCN2CCN(c3ccccc3F)CC2)c2cc(Cl)ccc21 | 1 | -33 | -2 | -9 | 33* | -1
SMILES | S1P2 antag | PTPN22 act | GALR2 antag | S1P2 agonist | PTPN22 inh 2 | GALR2 ag | others
CC(C(=O)NC1CCCC1)N(Cc1ccc2c(c1)OCO2)C(=O)c1snc(C(N)=O)c1N (configuration not stated) | -3 | 42* | 8 | -9 | -44 | -3 | PTPN22 act conf=0
COc1ccccc1NC(=O)CN1CCN(C(=O)c2ccco2)CC1 | -6 | 37* | 4 | -4 | -38 | -4 | PTPN22 act conf=0
CN(C)CCCNS(=O)(=O)c1cc(Cl)ccc1Cl | 12 | 18 | -5 | -4 | -20 | -2
COC(=O)C1=C(C)NC(=O)CC1c1cc(Br)ccc1F (configuration not stated) | -24 | 38* | -1 | 0 | -43 | -1 | PTPN22 act conf=-3
Cc1ccc(Cl)cc1NC(=O)c1cccc(OC(F)F)c1 | -6 | 40* | 6 | -5 | -46 | 0 | PTPN22 act conf=7
O=C1CC(c2ccccc2)Cc2nc(N3CCc4ccccc4C3)ncc21 (configuration not stated) | 1 | -8 | -5 | -5 | 12 | -1
CC(C)(C)NC(=O)CSC(=Nc1ccc(F)cc1)NC#N | -4 | -7 | -1 | 24* | 4 | -2
COc1ncnc2c1cnn2-c1ccccc1 | -14 | 38* | -4 | -3 | -38 | -1 | PTPN22 act conf=1
COc1cc(OC)cc(-c2cc3nc(C)c(CCC(=O)O)c(=O)n3[nH]2)c1 | -6 | 49* | -12 | -3 | -53 | -3 | PTPN22 act conf=-2
CCC(=O)c1ccc(N2CCN(C(=O)Cc3ccccc3)CC2)c(F)c1 | -5 | 41* | -3 | 0 | -41 | -2 | PTPN22 act conf=4
O=S(=O)(c1ccc(N2CCC(c3ccc(Cl)cc3)=N2)cc1)N(CCO)CCO | -208 | 4 | -40 | 111* | -1 | 90*
O=C(Cn1cnc2ccc(Br)cc2c1=O)c1cccs1 | 14 | 0 | -4 | -3 | 3 | -1
Cc1ccc(-c2nc(CCN3C(=O)c4ccccc4C3=O)cs2)cc1 | -13 | 48* | -1 | -2 | -44 | -2 | PTPN22 act conf=5
COC(=O)C1=CN(C(C)C)C=C(C(=O)OC)C1c1cc(Br)c(OC)c(OC)c1 | -24 | -3 | 3 | 18* | 0 | 22*
CC1C/C(=C/c2cccn2C)C(=O)/C(=C/c2cccn2C)C1 (configuration not stated) | 59* | -11 | 24 | -11 | 11 | 1
COc1cc(/C=N/NC(=O)c2cc(-c3cccn3C)n[nH]2)cc(OC)c1OC | 9 | 4 | 3 | 8 | -1 | -1
COc1cccc(C(=O)Nc2ccc(F)c(F)c2F)c1 | 1 | 10 | -3 | -3 | -7 | 0
CCN1C(=O)/C(=C/c2ccc(OC)c(OC)c2)N=C1SCC(=O)NCc1ccco1 | / | / | 7 | / | / | -3
CCOC(=O)/C=c1\s/c(=C\c2ccc(C(F)(F)F)cc2)c(=O)n1CC(=O)NCc1ccco1 | / | / | -5 | / | / | 0
Nc1nsc2ccccc12 | 50* | 4 | 50* | -3 | -6 | -2
CC1(C)CC(=O)C2=C(C1)N(Cc1ccco1)C(=O)C2(O)C(F)(F)F (configuration not stated) | 17 | 37* | -10 | 0 | -41 | -2 | PTPN22 act conf=3
Cc1[nH]n(-c2ccccc2)c(=S)c1C=Nc1cccc([N+](=O)[O-])c1 | 7 | 4 | -9 | -1 | 0 | -1
CC(=O)Nc1sc2c(c1C(N)=O)CCCC2 | -10 | 45* | 3 | -8 | -42 | -8 | PTPN22 act conf=10
COc1ccc(C(=O)c2ccc(N3CCN(C(=O)c4ccc(F)cc4)CC3)c(F)c2)cc1Br | -2 | 4 | -7 | 0 | -1 | -1
Cc1cc(N2CCOCC2)nc2ccc(NC(=O)CCC(=O)N3CCCCC3)cc12 | 2 | 38* | -7 | -7 | -42 | -2 | PTPN22 act conf=-1
Cc1ccc(SCCc2ccc(C)nc2)cc1 | / | / | 6 | / | / | -1
CCCCNC(=S)NNC(=O)C12CC3CC(CC(C3)C1)C2 | -4 | -3 | -3 | -1 | 6 | -1
